For 6 molecules, outcome and AC50 results are on record in PubChem BioAssay (EPA / NIEHS).

Each structure is given as a SMILES string. Active and inactive are the calls of the source. Rule for the calls: active = hit-call score of the fitted dose curve at least 0.9, where 1 is the maximum; inactive = score below 0.9.

What all share (settings): mRNA level, 48 h; actives raise or lower the signal
Read-out in test [1]: Cytochrome P450 4A22 (Homo sapiens) (UniProt Q5TCH4)
Description: LTEA_HepaRG_CYP4A22: Life Technologies and Expression Analysis (LTEA) Assay for Cytochrome P450 4A22 (CYP4A22) using HepaRG (AID 2283495). The procedure, abridged:
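Concentration-response (8 points, max 100 uM, 0.5% DMSO) in human HepaRG liver cells after 48 h exposure. CYP4A22 mRNA by TaqMan qRT-PCR with housekeeping-gene normalization.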

Read-out in test [2]: Cytochrome P450 7A1 (Homo sapiens) (UniProt P22680)
Description: LTEA_HepaRG_CYP7A1: Life Technologies and Expression Analysis (LTEA) Assay for Cytochrome P450 7A1 (CYP7A1) using HepaRG (AID 2283496). The gist of the method: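 Using 0.5% DMSO as vehicle and baseline, chemicals were tested in duplicate over an 8-point range from 100 uM on HepaRG cells for 48 h; qRT-PCR signals were normalised to ACTB, GAPDH and POLR2A.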

Read-out in test [3]: Glutathione S-Transferase (GSTA2), GSTA2 (gene 2939)
Briefly: LTEA_HepaRG_GSTA2: Life Technologies and Expression Analysis (LTEA) Assay for Glutathione S-Transferase (GSTA2) using HepaRG (AID 2283497). The gist of the method: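 GSTA2 transcript levels came from Fluidigm TaqMan qRT-PCR normalized to three housekeeping genes, fitted in both directions against DMSO. HepaRG cultures received chemicals for 48 h in serum-free induction medium (0.5% DMSO), 8 half-log concentrations up to 100 uM, duplicate.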

Read-out in test [4]: Glutamate-cysteine ligase catalytic (GCLC), GCLC (gene 2729)
Briefly: LTEA_HepaRG_GCLC: Life Technologies and Expression Analysis (LTEA) Assay for Glutamate-cysteine ligase catalytic (GCLC) using HepaRG (AID 2283498). The gist of the method: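 Expression by TaqMan qRT-PCR, normalized to three housekeeping genes (ACTB, GAPDH, POLR2A), with up- or down-regulation fitted against DMSO. HepaRG cells dosed in duplicate for 48 h with 8 half-log concentrations up to 100 uM, vehicle 0.5% DMSO.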

Read-out in test [5]: growth arrest and DNA damage 45 (GADD45G), GADD45G (gene 10912)
Briefly: LTEA_HepaRG_GADD45G: Life Technologies and Expression Analysis (LTEA) Assay for growth arrest and DNA damage 45 (GADD45G) using HepaRG (AID 2283499). The gist of the method: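 Concentration-response in HepaRG: 48 h dosing, 0.5% DMSO, highest level 100 uM. GADD45G expression by qRT-PCR, normalised to endogenous controls; bidirectional fit to DMSO.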

Read-out in test [6]: Glutamate-cysteine ligase regulatory (GCLM), GCLM (gene 2730)
Briefly: LTEA_HepaRG_GCLM: Life Technologies and Expression Analysis (LTEA) Assay for Glutamate-cysteine ligase regulatory (GCLM) using HepaRG (AID 2283500). The gist of the method:
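In this multiplexed HepaRG gene-expression assay, GCLM mRNA change after 48 h treatment (8 concentrations, max 100 uM) was scored against DMSO by bidirectional curve fitting.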

Read-out in test [7]: Glutathione S-transferase M3 (GSTM3), GSTM3 (gene 2947)
Description: LTEA_HepaRG_GSTM3: Life Technologies and Expression Analysis (LTEA) Assay for Glutathione S-transferase M3 (GSTM3) using HepaRG (AID 2283501). The procedure, abridged: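 Expression of GSTM3 is determined by qRT-PCR in human liver HepaRG cells treated 48 h with an 8-point half-log range from 100 uM in 0.5% DMSO.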

Read-out in test [8]: Heat shock 70 kDa protein 1 (HSPA1A), gene 3303
Briefly: LTEA_HepaRG_HSPA1A: Life Technologies and Expression Analysis (LTEA) Assay for Heat shock 70 kDa protein 1 (HSPA1A) using HepaRG (AID 2283502). The gist of the method: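 An oxidative-stress marker readout: HepaRG cells treated 48 h in duplicate with an eight-point series (highest 100 uM) had HSPA1A mRNA quantified by TaqMan qRT-PCR. Activity was fitted in both directions using 0.5% DMSO as baseline.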

Read-out in test [9]: Hypoxia-inducible factor 1-alpha (Homo sapiens) (UniProt Q16665)
Briefly: LTEA_HepaRG_HIF1A: Life Technologies and Expression Analysis (LTEA) Assay for Hypoxia-inducible factor 1 (HIF1A) Trancription factor using HepaRG (AID 2283503).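 Note: HIF1A transcript by TaqMan qRT-PCR normalized to ACTB GAPDH and POLR2A.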 The gist of the method:
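Gain- or loss-of-signal HIF1A mRNA changes are fitted against a DMSO baseline. HepaRG cultures receive eight concentrations, highest 100 uM, for 48 h in serum-free induction medium with 0.5% DMSO.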

Read-out in test [10]: 3-Hydroxy-3-Methylglutaryl-CoA Synthase 2 (HMGCS2), HMGCS2 (gene 3158)
Briefly: LTEA_HepaRG_HMGCS2: Life Technologies and Expression Analysis (LTEA) Assay for 3-Hydroxy-3-Methylglutaryl-CoA Synthase 2 (HMGCS2) using HepaRG (AID 2283504). The gist of the method: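 This steatosis marker was read as HMGCS2 mRNA change in HepaRG cells treated 48 h with up to 100 uM chemical. Normalisation used housekeeping genes; activity in either direction was fitted relative to 0.5% DMSO vehicle.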

Read-out in a further test: HGF (gene 3082)
Briefly: LTEA_HepaRG_HGF: Life Technologies and Expression Analysis (LTEA) Assay for Hepatocyte Growth Facto (HGF) using HepaRG (AID 2283505). The procedure, abridged:
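Using HepaRG monolayers kept in 0.5% DMSO, chemicals were tested in duplicate over eight half-log concentrations from 100 uM for 48 h. Endpoint: HGF mRNA change relative to DMSO, normalized to ACTB/GAPDH/POLR2A.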

Read-out in test [11]: Insulin Like Growth Factor 1 (IGF1), IGF1 (gene 3479)
Briefly: LTEA_HepaRG_IGF1: Life Technologies and Expression Analysis (LTEA) Assay for Insulin Like Growth Factor 1 (IGF1) using HepaRG (AID 2283506). The procedure, abridged: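 Endpoint: IGF1 mRNA change by qRT-PCR, housekeeping-normalized, fitted bidirectionally relative to 0.5% DMSO vehicle. Human HepaRG cells were treated 48 h in serum-free induction medium, eight half-log concentrations topping at 100 uM.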

Read-out in test [12]: Intercellular Adhesion Molecule 1 (ICAM1), ICAM1 (gene 3383)
Description: LTEA_HepaRG_ICAM1: Life Technologies and Expression Analysis (LTEA) Assay for Intercellular Adhesion Molecule 1 (ICAM1) using HepaRG (AID 2283507). The procedure, abridged: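 Using the human liver line HepaRG, compounds are tested in duplicate over 48 h at concentrations up to 100 uM. Expression is determined by TaqMan qRT-PCR, normalized to endogenous controls, and analysed relative to 0.5% DMSO vehicle.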

Read-out in test [13]: Insulin-like growth factor-binding protein 1 (IGFBP1), IGFBP1 (gene 3484)
Briefly: LTEA_HepaRG_IGFBP1: Life Technologies and Expression Analysis (LTEA) Assay for Insulin-like growth factor-binding protein 1 (IGFBP1) using HepaRG (AID 2283508). The gist of the method:
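HepaRG, 48 h, 8 conc. (max 100 uM, half-log), duplicates, 0.5% DMSO. Readout: TaqMan qRT-PCR, ACTB/GAPDH/POLR2A normalisation. Fit: bidirectional vs DMSO.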

Read-out in test [14]: Interleukin 6 Receptor (IL6R), IL6R (gene 3570)
Description: LTEA_HepaRG_IL6R: Life Technologies and Expression Analysis (LTEA) Assay for Interleukin 6 Receptor (IL6R) using HepaRG (AID 2283510).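 For AC50: differentiated human HepaRG liver cells in serum-free induction medium.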 The gist of the method:
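In this HepaRG screen, test chemicals act on cells for 48 h at up to 100 uM (eight half-log points, duplicate wells). IL6R expression is quantified by qRT-PCR after normalization to ACTB, GAPDH and POLR2A, with DMSO as baseline.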

Read-out in test [15]: Potassium channel subfamily K member 1 (KCNK1), KCNK1 (gene 3775)
Briefly: LTEA_HepaRG_KCNK1: Life Technologies and Expression Analysis (LTEA) Assay for Potassium channel subfamily K member 1 (KCNK1) using HepaRG (AID 2283511). The gist of the method:
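KCNK1 transcript measured by TaqMan qRT-PCR against three housekeeping genes, after HepaRG cells were treated 48 h with eight half-log concentrations (top 100 uM, 0.5% DMSO). Curves fitted bidirectionally relative to vehicle.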

Read-out in test [16]: Keratin 19 (KRT19), KRT19 (gene 3880)
Briefly: LTEA_HepaRG_KRT19: Life Technologies and Expression Analysis (LTEA) Assay for Keratin 19 (KRT19) using HepaRG (AID 2283512). The procedure, abridged:
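Readout is qRT-PCR of KRT19 mRNA, normalized to ACTB, GAPDH and POLR2A, from HepaRG cells treated 48 h with eight-point half-log dilutions topping at 100 uM. Activity in either direction is scored relative to 0.5% DMSO vehicle.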

Read-out in test [17]: JUN Transcription Factor, JUN (gene 3725)
Briefly: LTEA_HepaRG_JUN: Life Technologies and Expression Analysis (LTEA) Assay for JUN Transcription Factor using HepaRG (AID 2283513). The procedure, abridged:
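Gene-expression endpoint: JUN mRNA (qRT-PCR, normalized to three reference genes) in HepaRG cultures treated 48 h with chemicals, duplicate wells, 100 uM maximum with half-log dilutions; bidirectional fitting relative to 0.5% DMSO.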

Read-out in test [18]: Lipase C (LIPC), LIPC (gene 3990)
Briefly: LTEA_HepaRG_LIPC: Life Technologies and Expression Analysis (LTEA) Assay for Lipase C (LIPC) using HepaRG (AID 2283514). The gist of the method: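 LIPC expression was quantified by qRT-PCR against three housekeeping genes (ACTB, GAPDH, POLR2A). Differentiated human HepaRG cells received eight half-log doses (top 100 uM, 0.5% DMSO) in duplicate for 48 h; fitting bidirectional relative to DMSO.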

Read-out in test [19]: Interleukin 6 (IL6), IL6 (gene 3569)
Briefly: LTEA_HepaRG_IL6: Life Technologies and Expression Analysis (LTEA) Assay for Interleukin 6 (IL6) using HepaRG (AID 2283509). The procedure, abridged:
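Transcript levels, normalized to three housekeeping genes, were quantified by qRT-PCR after 48 h chemical treatment of HepaRG cells. Eight-point half-log series from 100 uM in 0.5% DMSO, duplicates. Fitted both directions against DMSO baseline.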

Sequence of Hypoxia-inducible factor 1-alpha (Homo sapiens) (Q16665 whole entry, looked up): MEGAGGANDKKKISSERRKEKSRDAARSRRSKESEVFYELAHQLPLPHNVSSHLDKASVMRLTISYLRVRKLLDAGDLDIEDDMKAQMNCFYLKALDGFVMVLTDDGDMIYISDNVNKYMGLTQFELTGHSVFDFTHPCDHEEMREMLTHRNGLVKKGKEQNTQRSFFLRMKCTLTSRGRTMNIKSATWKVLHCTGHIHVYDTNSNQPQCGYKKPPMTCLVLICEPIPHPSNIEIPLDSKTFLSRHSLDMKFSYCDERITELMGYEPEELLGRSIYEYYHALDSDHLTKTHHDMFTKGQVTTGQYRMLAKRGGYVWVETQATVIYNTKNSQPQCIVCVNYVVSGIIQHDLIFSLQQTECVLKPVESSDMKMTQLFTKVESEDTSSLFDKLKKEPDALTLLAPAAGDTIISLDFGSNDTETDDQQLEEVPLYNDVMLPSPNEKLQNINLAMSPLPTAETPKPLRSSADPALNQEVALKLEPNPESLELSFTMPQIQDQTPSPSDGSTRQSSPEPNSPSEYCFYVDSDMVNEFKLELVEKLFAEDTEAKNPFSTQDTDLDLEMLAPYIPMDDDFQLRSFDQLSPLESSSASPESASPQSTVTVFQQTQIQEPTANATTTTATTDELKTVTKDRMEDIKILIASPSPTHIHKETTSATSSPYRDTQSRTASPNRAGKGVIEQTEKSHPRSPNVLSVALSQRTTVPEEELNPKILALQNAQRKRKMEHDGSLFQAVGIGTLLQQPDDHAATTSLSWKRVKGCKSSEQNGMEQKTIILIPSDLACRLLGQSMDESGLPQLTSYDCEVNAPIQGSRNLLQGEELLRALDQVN

One may read the AC50 as the midpoint of the concentration-response curve, whichever way the signal moves. As for `CCN(CC)C(=O)c1cc(S(=O)(=O)Cc2ccccc2)c(N2CCC(c3ccccc3)CC2)cc1N(CC)CCN(C)C`, the molecule was classed as inactive (in [1]; in test [2]; in test [6]; in [7]; in [9]; with HGF (gene 3082)). Further, the result in test [11], in test [14], in test [15], in test [16] and in test [18] was inactive. Also, the AC50 in test [3] was 4.51 µM (active); in test [4], 30.7 µM (active); in [5] it was 20.5 µM (active); in test [8], 24.5 µM (active); in test [10], 35.5 µM (active); in [12], 19 µM (active). Further, the AC50 in [13] is 32.2 µM (active); in test [17], 30.4 µM (active).
As to `CCOC(=O)O[C@H](C)OC(=O)c1ccc2c(c1)cc(C(=O)NC1CCN(C(C)C)CC1)n2Cc1cc(-c2ccc(Cl)s2)on1`, the call in [1], in [2], in test [3], in test [4], in test [5] and in [6] was inactive. In addition, the molecule was called inactive (in test [8]; in [9]; in [10]; with HGF (gene 3082); in test [11]; in test [12]). For the same molecule, the outcome in [13], in test [14], in [15], in test [16], in [17] and in test [18] was inactive.
Take `Clc1cc(Cl)c2c(c1)N=C1CCCCCN1C2`: the call in [1], in test [2], in [3], in test [4], in test [5] and in test [6] was inactive. Also, the outcome (in test [7]; in test [8]; in [9]; in [10]; with HGF (gene 3082); in [12]) was inactive. The call in test [14], in test [15], in [16], in test [17] and in test [18] was inactive. Moreover, the half-maximal activity concentration (AC50) in [11] is 5.03 µM (active); in test [13] it was 15.5 µM (active).
Turning to `c1ccc(C[n+]2cccc3ccccc32)cc1`, the AC50 in [1] was 22.6 µM (active); in [2] it was 33.7 µM (active); in test [3], 75 µM (active); in test [4] it was 85.9 µM (active); in [5], 43.6 µM (active); in test [6], 62.7 µM (active). Moreover, the AC50 was 22.8 µM (active) in [8]; 31 µM (active) in [10]; 20.7 µM (active) in [11]; 70.8 µM (active) in test [12]; 34.6 µM (active) in test [13]; 50 µM (active) in test [14]. The values for the AC50 in test [16] and in [18] were 28.6 µM (active) and 32 µM (active), respectively. Besides, the call (in test [9]; with HGF (gene 3082); in test [17]) was inactive.
As to `Cc1ncc(CO)c(CO)c1O`, the call in test [1], in [2], in [3], in test [4], in test [5] and in [6] was inactive. Also, the molecule was called inactive in test [8], in [10], in test [11], in test [12], in test [13] and in test [14]. The molecule was called inactive in test [15], in test [16], in [17] and in [18].
As for `CC1(C)NC(=O)N(c2ccc([N+](=O)[O-])c(C(F)(F)F)c2)C1=O`, the AC50 in test [1] was 67.4 µM (active); in [2], 90.1 µM (active); in [3], 78.4 µM (active); in test [4], 83.4 µM (active); in test [5] it was 77.4 µM (active); in test [6], 70.9 µM (active). Moreover, the AC50 in test [10] is 76.6 µM (active); in [11], 69.2 µM (active); in test [13] it was 90.2 µM (active); in [19] it was 83.7 µM (active); in [16] it was 67.8 µM (active); in test [18], 89.7 µM (active). Also, the outcome in test [8], in [12], in [14], in test [15] and in test [17] was inactive.
